Pf Dd2 growth: blocks in vitro growth of P. falciparum Dd2. P. falciparum Dd2 growth, SYBR Green, 72 h. Potency, µM (doses to about 28.9 µM), for the others: at the highest dose activity, negative = inhibition, hits mostly inhibitors. hit rate 4.3% among 120,000; active means well fitted inhibition curve with a large enough effect;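 further: plate controls were DMSO vehicle for no effect and reference drug for full effect; nearly all actives have a fitted effect of over 65% in size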
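Infected erythrocytes (Dd2, 0.3% parasitemia, 2.5% hematocrit final) are added to compound in RPMI-1640/Albumax II medium, grown 72 h at 37C in low oxygen, then lysed with saponin/Triton-X containing SYBR Green and read by fluorescence.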
* = called active by the depositor; i = inactive; [ ] = dose if it differs, or a comment. This is one part of a sample in which hits are shown more often than they occur. Potency means the concentration at half of the fitted maximal effect.

SMILES | Pf Dd2 growth
O=C(NCCCN1CCCC1=O)c1ccccc1C1CCNC1 (configuration not stated) | -3%
COc1ccc(C(=O)N[C@@H]2C=C(C(=O)NCCC(N)=O)C[C@@H](O)[C@@H]2O)cc1 | -4%[44.1 µM]
COc1ccc(C(=O)N2CCCC(CN3CCOCC3)CC2)cc1OC (configuration not stated) | -2%
COCCN1CCCC(c2[nH]ccc2C(=O)N2CCSCC2)C1 (configuration not stated) | i
Cc1ccc(CN(C)C2CCc3nn(C)c(=O)n3CC2)o1 (configuration not stated) | 17%
COc1cccc(-c2cc(C3CCN(C(=O)Nc4cccc(SC)c4)CC3)[nH]n2)c1 | -28%
CC(C)CS(=O)(=O)c1ncc(CN(C)Cc2cnn(C)c2)n1Cc1ccccc1 | -18%
COC[C@@H]1CN(C(=O)COc2ccc(Cl)cc2)C[C@H]1C(N)=O | -1%
O=C(c1ccc(C(F)(F)F)cc1)N1CCCC2(CC(c3cccc(C(F)(F)F)c3)=NO2)C1 (configuration not stated) | 9%
COc1ccc(C(=O)N2CCC3(CCC(=O)N(Cc4ccccc4)CC3)CC2)c(OC)n1 | 306%
Cc1noc(-c2cccn3c(CNC(=O)c4ccccc4)nnc23)n1 | -10%
Fc1ccc(Nc2c(-c3ccccn3)nc3ccc(Cl)cn23)cc1 | 8.9µM*
CNC(=O)[C@@H]1CNC[C@H]1c1nc(C)no1 | -1%
O=C(CCCc1ccccc1)Nc1ccc(OC2CCNCC2)nc1 | i
COc1ccc(-c2noc([C@@H](C)NCC3CCCCC3)c2C(=O)O)cc1 | -14%[44.1 µM]
Cc1nc2n(c1C(=O)NCC1CC1)CCC(Nc1ccc(F)cc1)C2 (configuration not stated) | -25%[44.1 µM]
O=C(CCN1Cc2ccccc2C1=O)N[C@H](c1cccs1)C1CC(O)C1 (some centres not stated) | -3%
CN1CC(=O)N(c2ccccc2F)Cc2c(NCCCO)ncnc21 | 19%[44.1 µM]
Cc1ccc(NC(=O)Cn2cccc2-c2nc(-c3ccccc3)no2)cc1 | 90%
CN1CC(=O)N(c2ccccc2)Cc2c1ncnc2N1CCC(O)CC1 | 0%
O=C(c1ccc(N2CCC(NCC(c3ccccc3)c3ccccc3)CC2)cc1)N1CCCC(O)C1 (configuration not stated) | 11µM*
CC(C)c1ccc(Nc2c(-c3ccccn3)nc3ccccn23)cc1 | 4.5µM*
CCOc1ccccc1C1NC(=O)N(CC(=O)Nc2c(C)cccc2CC)C2=C1C(=O)OC2 (configuration not stated) | i
O=C(O)CCCC(=O)N1Cc2ccccc2CC2(CCCCN2Cc2ccncc2)C1 (configuration not stated) | 7%
COc1ccc2[nH]c(C(=O)N3C[C@@H](Oc4ccccc4)C[C@H]3C(=O)N3CCOCC3)cc2c1 | -16%
SMILES | Pf Dd2 growth
CCOC(=O)c1ccc(Nc2nc(C(=O)OCC)nc3ccccc23)cc1 | i
CCOc1cccc(CNC(=O)C2CCCCC(=O)N2Cc2cccc(OC)c2)c1 (configuration not stated) | -6%
CS(=O)(=O)N1CC2(CCN(C(=O)CCC(=O)O)CC2)Cc2ccccc21 | 14%
COc1ccc(C(=O)N2CCC3(CC2)C(OC)CN3c2cccc(F)c2)c(OC)c1 (configuration not stated) | -28%
COc1ccc(-c2onc(C)c2C(=O)NCc2cccc(Cl)c2)cc1 | -24%
COc1cc(C2CC(=O)N(Cc3cccc(F)c3)c3ccccc3S2)cc(OC)c1OC (configuration not stated) | 4.5µM*
CN(CC1CCOC1)C(=O)c1ccc(F)c(F)c1 (configuration not stated) | i[5.79 µM]
COC(=O)c1ccc(Cl)cc1NC(=O)N(Cc1ccc(C)o1)C1CCN(C(C)=O)CC1 | -21%
O=S(=O)(c1ccccc1)N1Cc2ccccc2CC2(CCN(Cc3cccnc3)C2)C1 (configuration not stated) | 6.3µM*
CNc1ccc(-c2noc([C@@H]3CCCN3Cc3cccc(OC)c3)n2)cn1 | -8%[44.1 µM]
COc1ccccc1N1CCN(c2ncc3c(n2)CCN(Cc2ccc(C)s2)C3)CC1 | -8%
O=C(COc1ccccc1)N1CC[C@H]2CC(=O)N(c3ccccc3)CC[C@H]2C1 | -8%[44.1 µM]
CN(C)c1ccc(-c2noc([C@@H]3CCCN3C3CCOCC3)n2)cn1 | i
Cc1ccc(S(=O)(=O)N(CC(O)Cn2c3ccccc3c3ccccc32)c2cccc(C(N)=O)c2)cc1 (configuration not stated) | 10µM*
CCOCCn1cc(C2CCN(S(=O)(=O)c3c(C)cc(C)cc3C)CC2)c2ccccc21 | -7%
COc1ccccc1NC(=O)c1sc2nc(C)c(C(=O)Nc3ccc(C)cc3C)c(-c3ccc(C)o3)c2c1N | 11µM*
COC(=O)C1=C(C)N=C2SC=C(CC(=O)NCC3CCCO3)N2C1c1ccccc1OC (configuration not stated) | -3%
COc1ccc(-c2noc(COC(=O)C3=CN(C)S(=O)(=O)N=C3C)n2)cc1 | 24%
Cn1cnnc1CC1CCN(S(=O)(=O)c2ccc(F)cc2)CC1 | 6%
COc1ccc(-n2c(/C=C/c3c(C)[nH]c4ccccc34)nc3ccccc3c2=O)cc1 | -14%
O=C(c1ccccc1)N1C[C@@H](F)[C@@H](OCc2nc3ccc(C(F)(F)F)cc3[nH]2)C1 | i
CC(C)c1nc2ccc(C(=O)NCCCN3CCN(c4cccc(Cl)c4)CC3)cc2o1 | -2%
COC[C@H]1CCCN1[C@@H]1[C@H](O)[C@H](CO)O[C@@H]1CNCc1ccc(F)cc1 | i
Cc1ccc(Cn2c(SCc3ccc(C(=O)NC4CCCCC4)cc3)nc3ccncc32)cc1 | 11µM*
